Data as given in PubChem BioAssay (NCATS).
Results filed as inconclusive are left out. A call without a number means that no potency is given here. Calls of active or inactive are those of the source. Unless noted, calls come from the whole dose curve; as a rule, active = well fitted inhibition curve with a large enough effect; inconclusive = small, poorly fitted or top-dose-only effect; inactive = flat fitted curve, though single readings scatter.

Tests used:
[1] = Stat Signaling Pathway (AID 446; active = well fitted curve in either direction with a large enough effect, not every such curve was filed as active;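 note: ME-180 cervical cancer cells given 40 pM IL-6 alongside compound; SIE-controlled beta-lactamase reporter measured as 460/530 nm FRET emission ratio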)
Procedure, shortened: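 ME-180 SIE-bla cells; overnight plating; cpd + IL-6 40 pM, 5 h, 37 C; LiveBLAzer 2.5 h RT; 460/530 nm emission ratio. Normalized to 300 pM IL-6 and 125 nM JAK inhibitor controls.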

AS120 = test: qHTS profiling for inhibitors of Plasmodium falciparum proliferation (AID 504749); note: nearly all actives have a fitted effect of over 60% in size; note: potency is the fitted concentration of half-maximal effect; details: P. falciparum in erythrocytes, SYBR Green DNA, 72 h; series mostly up to 12.8 µM
Procedure, shortened: (§1)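 Infected RBCs, 0.3% parasitemia/2.5% Hct final; cpd 72 h, 37 C, 5% CO2; lysis buffer with saponin/triton/SYBR Green I, o/n RT dark; FI 485/535; norm. to artemisinin (0.29 uM) and DMSO.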

GB4 = test: as above; details: P. falciparum in erythrocytes, SYBR Green DNA, 72 h; series mostly up to 12.8 µM
Procedure, shortened: as §1

N140 = test: as above; details: P. falciparum in erythrocytes, SYBR Green DNA, 72 h; series mostly up to 12.8 µM
Procedure, shortened: as §1

TAB113 = test: as above; details: P. falciparum in erythrocytes, SYBR Green DNA, 72 h; series mostly up to 12.8 µM
Procedure, shortened: as §1

ATS189 = test: as above; details: P. falciparum in erythrocytes, SYBR Green DNA, 72 h; series mostly up to 12.8 µM
Procedure, shortened: as §1

CP185 = test: as above; details: P. falciparum in erythrocytes, SYBR Green DNA, 72 h; series mostly up to 12.8 µM
Procedure, shortened: as §1

CP191 = test: as above; details: P. falciparum in erythrocytes, SYBR Green DNA, 72 h; series mostly up to 12.8 µM
Procedure, shortened: as §1

CP211 = test: as above; details: P. falciparum in erythrocytes, SYBR Green DNA, 72 h; series mostly up to 12.8 µM
Procedure, shortened: as §1

CP262 = test: as above; details: P. falciparum in erythrocytes, SYBR Green DNA, 72 h; series mostly up to 12.8 µM
Procedure, shortened: as §1

CP268 = test: as above; details: P. falciparum in erythrocytes, SYBR Green DNA, 72 h; series mostly up to 12.8 µM
Procedure, shortened: as §1

CP269 = test: as above; details: P. falciparum in erythrocytes, SYBR Green DNA, 72 h; series mostly up to 12.8 µM
Procedure, shortened: as §1

CP305 = test: as above; details: P. falciparum in erythrocytes, SYBR Green DNA, 72 h; series mostly up to 12.8 µM
Procedure, shortened: as §1

CP315 = test: as above; details: P. falciparum in erythrocytes, SYBR Green DNA, 72 h; series mostly up to 12.8 µM
Procedure, shortened: as §1

CP325 = test: as above; details: P. falciparum in erythrocytes, SYBR Green DNA, 72 h; series mostly up to 12.8 µM
Procedure, shortened: as §1

CP329 = test: as above; details: P. falciparum in erythrocytes, SYBR Green DNA, 72 h; series mostly up to 12.8 µM
Procedure, shortened: as §1

FAB9 = test: as above; details: P. falciparum in erythrocytes, SYBR Green DNA, 72 h; series mostly up to 12.8 µM
Procedure, shortened: as §1

JCK = test: as above; details: P. falciparum in erythrocytes, SYBR Green DNA, 72 h; series mostly up to 12.8 µM
Procedure, shortened: as §1

PC49 = test: as above; details: P. falciparum in erythrocytes, SYBR Green DNA, 72 h; series mostly up to 12.8 µM
Procedure, shortened: as §1

CP192 = test: as above; details: P. falciparum in erythrocytes, SYBR Green DNA, 72 h; series mostly up to 12.8 µM
Procedure, shortened: as §1

## CC(=O)O[C@H]1C[C@H]2CC[C@@H]3[C@@H](CC[C@]4(C)[C@H](OC(C)=O)[C@H]([N+]5(C)CCCCC5)C[C@@H]34)[C@]2(C)C[C@H]1[N+]1(C)CCCCC1
[1]
  outcome: inactive

## CCOC(=O)Oc1c(OC)cc(C(=O)O[C@H]2C[C@H]3CN4CCc5c([nH]c6cc(OC)ccc56)[C@@H]4C[C@H]3[C@@H](C(=O)OC)[C@@H]2OC)cc1OC
[1]
  outcome: inactive
AS120
  Potency: 3.55 µM (active)
GB4
  Potency: 6.42 µM (active)
N140
  Potency: 3.55 µM (active)
TAB113
  Potency: 3.98 µM (active)

## C=CCO[C@@H](Cn1ccnc1)c1ccc(Cl)cc1Cl
[1]
  outcome: inactive

## CC#C[C@@]1(O)CC[C@H]2[C@@H]3CCC4=CC(=O)CCC4=C3[C@H](c3ccc(N(C)C)cc3)C[C@]21C
[1]
  outcome: inactive

## C[C@@H]1[C@H]2CC[C@@H]3[C@@H]4CC=C5C[C@@H](N(C)C)CC[C@]5(C)[C@@H]4CC[C@@]32CN1C
[1]
  outcome: inactive

## OCCOCCN1CCN([C@@H](c2ccccc2)c2ccc(Cl)cc2)CC1
[1]
  outcome: inactive

## CCN(CC)CCOC(=O)[C@@H](Cc1cccc2ccccc12)C[C@@H]1CCCO1
[1]
  outcome: inactive
AS120
  Potency: inactive
ATS189
  Potency: inactive
CP185
  Potency: inactive
CP191
  Potency: inactive
CP211
  Potency: inactive
CP262
  Potency: inactive
CP268
  Potency: inactive
CP269
  Potency: inactive
CP305
  Potency: inactive
CP315
  Potency: inactive
CP325
  Potency: inactive
CP329
  Potency: inactive
FAB9
  Potency: inactive
GB4
  Potency: inactive
JCK
  Potency: inactive
N140
  Potency: inactive
PC49
  Potency: inactive
TAB113
  Potency: inactive

## Nc1nc(=S)c2ncn([C@H]3O[C@@H](CO)[C@@H](O)[C@@H]3O)c2[nH]1
[1]
  outcome: inactive

## CC(C)(C)NC[C@@H](O)COc1ccccc1C1CCCC1
[1]
  outcome: inactive
AS120
  Potency: 3.98 µM (active)
ATS189
  Potency: 3.16 µM (active)
CP185
  Potency: 3.16 µM (active)
CP192
  Potency: 6.42 µM (active)
CP269
  Potency: 5.73 µM (active)
CP325
  Potency: 4.55 µM (active)
GB4
  Potency: 1.81 µM (active)
JCK
  Potency: 3.16 µM (active)
N140
  Potency: 3.16 µM (active)
PC49
  Potency: 2.24 µM (active)
TAB113
  Potency: 3.98 µM (active)

## OCCN1CCN(CCC=C2c3ccccc3Sc3ccc(Cl)cc32)CC1
[1]
  outcome: inactive
CP191
  Potency: 3.98 µM (active)
CP268
  Potency: inactive
CP305
  Potency: inactive
FAB9
  Potency: inactive
GB4
  Potency: 4.05 µM (active)
JCK
  Potency: inactive
TAB113
  Potency: inactive

## CC1=CC(=O)C2=C(C)CC[C@@H]3[C@@H](OC(=O)[C@H]3C)[C@H]12
[1]
  outcome: inactive

## CN1CCCN=C1/C=C\c1cccs1
[1]
  outcome: inactive

## Cc1ccc(S(=O)(=O)NC(=O)NN2C[C@H]3CCC[C@@H]3C2)cc1
[1]
  outcome: inactive
AS120
  Potency: inactive
ATS189
  Potency: inactive
CP185
  Potency: inactive
CP191
  Potency: inactive
CP192
  Potency: inactive
CP211
  Potency: inactive
CP262
  Potency: inactive
CP268
  Potency: inactive
CP269
  Potency: inactive
CP305
  Potency: inactive
CP315
  Potency: inactive
CP325
  Potency: inactive
CP329
  Potency: inactive
FAB9
  Potency: inactive
GB4
  Potency: inactive
JCK
  Potency: inactive
N140
  Potency: inactive
PC49
  Potency: inactive
TAB113
  Potency: inactive

## O[C@@](CCN1CCCC1)(c1ccccc1)C1CCCCC1
[1]
  outcome: inactive
ATS189
  Potency: inactive
CP185
  Potency: inactive
CP191
  Potency: inactive
CP192
  Potency: inactive
CP262
  Potency: inactive
CP268
  Potency: inactive
CP269
  Potency: inactive
CP315
  Potency: inactive
FAB9
  Potency: inactive
GB4
  Potency: inactive
JCK
  Potency: inactive
TAB113
  Potency: inactive

## NC[C@@H]1O[C@H](O[C@@H]2[C@H](O[C@@H]3O[C@H](CO)[C@@H](O)[C@@H]3O)[C@@H](O)[C@@H](N)C[C@H]2N)[C@@H](N)[C@H](O)[C@@H]1O
[1]
  outcome: inactive
AS120
  Potency: inactive
ATS189
  Potency: inactive
CP185
  Potency: inactive
CP191
  Potency: inactive
CP192
  Potency: inactive
CP211
  Potency: inactive
CP262
  Potency: inactive
CP268
  Potency: inactive
CP269
  Potency: inactive
CP305
  Potency: inactive
CP315
  Potency: inactive
CP325
  Potency: inactive
CP329
  Potency: inactive
FAB9
  Potency: inactive
GB4
  Potency: inactive
JCK
  Potency: inactive
N140
  Potency: inactive
PC49
  Potency: inactive
TAB113
  Potency: inactive

## CN1CCO[C@H](c2ccccc2)c2ccccc2C1
[1]
  outcome: inactive
CP191
  Potency: inactive
CP192
  Potency: inactive
CP211
  Potency: inactive
CP262
  Potency: inactive
CP269
  Potency: inactive
CP305
  Potency: inactive
CP315
  Potency: inactive
CP329
  Potency: inactive
FAB9
  Potency: inactive
JCK
  Potency: inactive
PC49
  Potency: inactive

## Clc1ccc([C@H](Cn2ccnc2)OCc2c(Cl)cccc2Cl)c(Cl)c1
[1]
  outcome: inactive
AS120
  Potency: 1.26 µM (active)
ATS189
  Potency: 3.98 µM (active)
CP191
  Potency: 3.16 µM (active)
GB4
  Potency: 4.55 µM (active)
N140
  Potency: 3.16 µM (active)
TAB113
  Potency: 3.98 µM (active)

## CN1CCC[C@@H](CC2c3ccccc3Sc3ccccc32)C1
[1]
  outcome: inactive
ATS189
  Potency: inactive
CP185
  Potency: inactive
CP191
  Potency: inactive
CP192
  Potency: inactive
CP211
  Potency: inactive
CP262
  Potency: inactive
CP269
  Potency: inactive
CP315
  Potency: inactive
CP325
  Potency: inactive
CP329
  Potency: inactive
FAB9
  Potency: inactive
PC49
  Potency: inactive
TAB113
  Potency: inactive

## Cc1onc(-c2ccccc2Cl)c1C(=O)N[C@H]1C(=O)N2[C@H]1SC(C)(C)[C@H]2C(=O)O
[1]
  outcome: inactive
AS120
  Potency: inactive
ATS189
  Potency: inactive
CP185
  Potency: inactive
CP191
  Potency: inactive
CP192
  Potency: inactive
CP211
  Potency: inactive
CP262
  Potency: inactive
CP268
  Potency: inactive
CP269
  Potency: inactive
CP305
  Potency: inactive
CP315
  Potency: inactive
CP325
  Potency: inactive
CP329
  Potency: inactive
FAB9
  Potency: inactive
GB4
  Potency: inactive
JCK
  Potency: inactive
N140
  Potency: inactive
PC49
  Potency: inactive
TAB113
  Potency: inactive

## CNCCC=C1c2ccccc2C=Cc2ccccc21
[1]
  outcome: inactive

## CCN(CCCCOC(=O)c1ccc(OC)c(OC)c1)[C@@H](C)Cc1ccc(OC)cc1
[1]
  outcome: inactive
AS120
  Potency: inactive
ATS189
  Potency: inactive
CP211
  Potency: inactive
CP268
  Potency: inactive
CP315
  Potency: inactive
CP325
  Potency: inactive
FAB9
  Potency: inactive
GB4
  Potency: inactive
JCK
  Potency: inactive
N140
  Potency: inactive
PC49
  Potency: inactive
TAB113
  Potency: inactive

## CC(=O)N[C@H](CS)C(=O)O
[1]
  outcome: inactive

## c1ccc2c(c1)CCCc1cc(NCCN3CCOCC3)nnc1-2
[1]
  outcome: inactive

## CC(=O)/C(C)=N\O
[1]
  outcome: inactive

## CC(C)(C)CC(C)(C)c1ccc(OCOCCOCCO)c(Cc2cc(C(C)(C)CC(C)(C)C)cc(Cc3cc(C(C)(C)CC(C)(C)C)ccc3OCOCCOCCO)c2OCOCCOCCO)c1
[1]
  outcome: inactive
